The list is not random: actives were taken first. Their share in the collection is about 6.1%.
D1 agonist: activates the human D1 dopamine receptor; P21728; HEK293 T-REx D1 cells, calcium flux, agonist mode; activation, % at 2 µM; hit rate 1% among 360,000; AID 504660; in the data active = activation above about 30%
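Inducible HEK293 T-REx D1 cells, force-coupled to calcium signalling, were plated at 4000 cells/well with tetracycline and held overnight at 30 C. After no-wash calcium dye loading, compound-evoked calcium rise over 180 s flagged agonists.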
DRD3 antagonist: antagonists of human D3 dopamine receptor; P35462; D3R cells, DiscoveRx beta-arrestin luminescence, antagonist mode; stronger effect = lower value; max response, negative = inhibition, %; hit rate 2.5% among 360,000; in the data active = max response below about -50%; inconclusive = no clear call, values can overlap the other calls
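Cells plated overnight at 1500 cells/well, then exposed to library compounds with dopamine controls for 90 minutes at 37 degrees C. DiscoveRx reagent added for 30–60 minutes at room temperature; luminescence read, quantitative HTS format.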
D1 antagonist: antagonists of human D1 dopamine receptor | hit rate 3.2% among 360,000 | activity change, negative = inhibition, % at 10 µM | P21728 | HEK293 TREx D1 cells, calcium flux, dopamine EC80; stronger effect = lower value; in the data active = activity change below about -30%
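Inducible Hek293 Trex D1 cells (tetracycline, overnight, 30 C). Calcium dye 30–90 min RT. Antagonist mode: EC80 dopamine added after 180 s compound read.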
ERG Ets-DNA blk: inhibitors of human ERG Ets domain-DNA interaction. P11308. fluorescence polarization, His-ERG Ets domain / labelled DNA. Potency, µM (doses to about 76.9 µM), most hits filed as inhibitors. hit rate 0.028% among 370,000. AID 624246; active = well fitted inhibition curve with a large enough effect in the polarisation, with a control signal flat; inconclusive = small, poorly fitted or top-dose-only effect, or effect the other way, or a change in a side signal; inactive = no such curve, though single readings can be large or run the other way; the % refers to the polarisation;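 also: polarization taken with two DNA probes labelled with fluorescein and Texas red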
Target sequence (P11308 whole entry, looked up, the tested form may be a part): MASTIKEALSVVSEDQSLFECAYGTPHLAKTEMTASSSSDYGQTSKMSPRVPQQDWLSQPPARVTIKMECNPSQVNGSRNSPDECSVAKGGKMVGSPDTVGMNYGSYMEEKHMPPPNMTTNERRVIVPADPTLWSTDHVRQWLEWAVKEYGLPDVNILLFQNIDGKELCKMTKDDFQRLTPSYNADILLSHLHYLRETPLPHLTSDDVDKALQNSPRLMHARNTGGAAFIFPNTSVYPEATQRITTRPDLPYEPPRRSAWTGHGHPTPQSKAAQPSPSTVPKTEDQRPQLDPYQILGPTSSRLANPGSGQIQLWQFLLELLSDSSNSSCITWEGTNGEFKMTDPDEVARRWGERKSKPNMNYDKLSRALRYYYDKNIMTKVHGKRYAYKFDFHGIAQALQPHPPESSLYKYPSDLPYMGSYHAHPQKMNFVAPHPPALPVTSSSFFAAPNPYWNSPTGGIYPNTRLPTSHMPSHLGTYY
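His-tagged ERG Ets domain (1 uM in the protein solution; 300mM KCl, 50mM Tris-HCl, 1mM EDTA, 1mM DTT, pH 7.5) received compound, then a probe mix of 5 nM fluorescein-DNA and 100nM Texas-615-DNA. Fluorescence polarization was read for both dyes.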
DRD3 agonist: agonists of human D3 dopamine receptor | hit rate 0.58% among 410,000 | max activation, % | D3R DiscoveRx beta-arrestin cells, luminescence, 90 min; in the data active = max activation above about 30%
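Cells at 1500/well, incubated overnight, then treated with pinned compounds (dopamine as control) for 90 min at 37 degrees C. DiscoveRx reagent added for 30 - 60 minutes at room temperature; luminescence read.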
D1 PAM: human D1 dopamine receptor positive modulation. P21728. HEK293 TREx D1 cells, calcium flux, dopamine EC20 potentiation. potentiation, % at 10 µM. hit rate 0.036% among 360,000. AID 504651; in the data active = potentiation above about 30%
Hits are given with their value; . = inactive; ? = inconclusive; / = no result given.

SMILES	D1 agonist	DRD3 antagonist	D1 antagonist	ERG Ets-DNA blk	DRD3 agonist	D1 PAM
O=S1(=O)[C@H]2C[C@H](CO)O[C@@]2(CO)CN1Cc1ccc(-c2ccc(F)cc2)cc1	/	.	/	.	31	/
CC1CCC(NC(=O)N(CCCl)N=O)CC1 (stereo not given)	/	.	/	.	.	/
O=C(N/N=C/C(Br)=C/c1ccccc1)c1cccnc1	.	.	.	.	.	.
C=CCn1cc(CN2CCC(C(=O)Nc3cccc(-c4cccc(Cl)c4)c3)CC2)c(C)n1	.	.	-35.0	.	.	.
CC(=O)Nc1ccc(OCC(O)Cn2ccnc2)cc1 (stereo not given)	.	.	.	.	.	.
Cc1cc2oc(C(=O)Nc3cccc(-c4nc5ccccc5o4)c3)c(C)c2cc1C	54	/	.	.	.	.
COc1cccc(C2C(C(=O)c3ccc(C)o3)=C(O)C(=O)N2CCN2CCOCC2)c1OC (stereo not given)	.	.	.	.	.	.
COc1ccc(S(=O)(=O)Cc2ccc(C(=O)NCCCN3CCc4ccccc4C3)o2)cc1	.	-92	.	.	.	/
Cn1nnnc1NCc1c(F)cccc1Cl	.	.	.	/	.	.
COc1ccc(C2=NN3C(C2)c2ccccc2OC32C(=O)N(C)c3ccccc32)cc1 (stereo not given)	.	.	.	.	.	.
N#CC1=C2SCN(C3CCCCC3)CN2C(=O)CC1c1ccc(F)cc1 (stereo not given)	.	/	.	.	.	.
N#Cc1cccc(Nc2ncnc3c2cnn3-c2cccc(Cl)c2)c1	.	/	-48.6	.	.	.
CCc1cc2cccc(C)c2nc1SCC(=O)N1CCN(C(=O)c2ccco2)CC1	.	.	.	.	41	.
CCCc1c(O)nc(SC2CC(=O)N(c3ccc(OC)cc3)C2=O)[nH]c1=O (stereo not given)	.	.	.	.	.	.
O=c1nc(-c2ccccc2)c2cc(SC(F)F)ccc2[nH]1	.	.	.	.	36	.
C/C(=N/Nc1ccc([N+](=O)[O-])cc1)c1c[nH]c2ccccc12	83.5	.	-33.2	.	.	.
CC(=O)Nc1ccc(C(=O)OCc2ccc(Br)cc2)cc1	.	.	.	.	.	.
O=C(COc1ccc2c(-c3ccccc3)cc(=O)oc2c1)NCC1CCC(C(=O)O)CC1 (stereo not given)	.	.	.	.	.	.
COc1cc(OC)c(OC)cc1CN1CCCC(C(=O)c2ccccc2SC)C1 (stereo not given)	.	-61	.	.	.	.
COC(=O)CCCC(=O)N1CCCC(C(=O)c2ccc(-c3ccccc3)cc2)C1 (stereo not given)	.	.	-30	.	.	.
N#Cc1ccccc1S(=O)(=O)N1CCN(C(=O)[C@H](Cc2ccccc2)NC(=O)c2ccco2)CC1	.	?	-33.7	/	.	.
Cc1noc(C)c1S(=O)(=O)N(CC(=O)NCc1ccc(F)cc1)c1ccc(C(C)C)cc1	.	.	-35	?	.	.
C/C(=N\NC(=O)COc1ccccc1-c1ccccc1)c1ccccn1	.	-58	.	.	.	.
CCOC(=O)c1ccc(NC(=S)N2CCCC(C(=O)N3CCCC3)C2)cc1 (stereo not given)	.	.	-89	.	.	.
Cc1ccc(SCCN2CCN(CCc3ccccc3)CCC2=O)cc1	.	-59	-38	.	.	.
SMILES	D1 agonist	DRD3 antagonist	D1 antagonist	ERG Ets-DNA blk	DRD3 agonist	D1 PAM
Nc1nonc1-n1nnc(C(=O)N/N=C/c2cccc(Cl)c2)c1CSc1ccc(Cl)cc1	.	.	.	.	.	.
CCOC(=O)c1c(N)sc2c(NC(C)=O)cccc12	.	-81	.	.	.	.
Cc1ccc(CCNC(=O)c2cc3sccc3n2Cc2ccc(Cl)cc2)cc1	.	/	.	.	.	.
N#C/C(=C/c1ccc(-c2ccccc2)o1)c1nc(-c2cccs2)cs1	215	.	.	.	.	.
CCN1CCN(S(=O)(=O)c2ccc(Cl)c(C(=O)Nc3ccccc3N3CCOCC3)c2)CC1	.	.	.	.	.	.
CCOc1ncccc1C(=O)OCC(=O)Nc1ccc(S(=O)(=O)N2CCCC2)cc1	.	.	-56	.	.	.
O=C(O)c1cc(-c2c[nH]c3ccccc23)nc2ccc3ccccc3c12	.	.	.	.	.	.
Cc1[nH]c2ccccc2c1/C=N/Nc1ccccn1	.	/	.	/	/	.
Cc1csc2nc(COC(=O)COc3ccccc3F)cc(=O)n12	.	/	-46.4	.	.	.
Cc1nn(-c2ccccc2)c2c1/C(=N/O)CC(C)(C)C2	.	.	.	.	.	.
CC1=C/C(=N\NC(=O)c2ccccc2)CC1	.	.	.	.	.	.
Cc1cccc(NC(=O)CN2C(=O)c3cccnc3Oc3ccc(Cl)cc32)c1C	.	/	.	.	.	.
CCC(C)NC(=O)CCS(=O)(=O)c1ccc2c(c1)n(C)c(=O)c(=O)n2C (stereo not given)	.	.	.	.	.	.
CC1=CC(C)(C)NC(=S)N1c1ccc(C)cc1	.	.	.	.	.	.
CN(CC(=O)Nc1ccccc1Cl)S(=O)(=O)c1ccc(C(=O)N2CCOCC2)s1	.	/	.	.	.	.
C=CCn1cc(/C=C/c2cc[n+](C)cc2)c2ccccc21	38.3	.	.	.	.	.
Cc1ccc(C)c(N2CCN(C(=O)c3ccc(CS(=O)(=O)c4ccccc4C)o3)CC2)c1	.	.	.	.	74.5	.
Cc1cc(C)c(S(=O)(=O)N2C[C@H]3CON(C)[C@H]3C[C@H]2c2ccc(N3CCCCC3)cc2)c(C)c1	/	.	/	/	.	/
CC(=O)c1nc2ccccc2n1S(=O)(=O)c1ccc(Cl)cc1	.	.	-36	.	.	.
Fc1ccccc1N1CCN(Cc2cc(-c3ccccc3)on2)CC1	.	-88	.	.	.	.
Oc1c(C=C2N=c3ccccc3=N2)sc(=S)n1C1CCCC1	.	.	-71	.	.	.
O=C(N1CCCC1)C12CC3CC(CC(Cl)(C3)C1)C2	.	.	.	.	.	.
Cc1ccc(NC(=O)CSc2nnc(-c3cc4occc4n3C)n2-c2ccccc2C)cc1F	.	/	.	.	.	.
CC(C)N=C(NC#N)SCC(=O)NC(C)(C)C	.	.	.	.	.	.
CC(=O)Nc1cccc(C(=O)OCc2ccc(C(=O)Oc3ccc(Cl)cc3)cc2)c1	.	.	-32.0	.	.	.
Cc1ccc(NC(=S)NNC(C)(C)C)cc1	.	.	.	.	.	.
CCCCNC(=O)c1cc2c(=O)n3cccc(C)c3nc2s1	.	.	.	.	.	.
Nc1c(C(=O)N/N=C/c2cccnc2)oc2nc(-c3ccccc3)cc(-c3ccco3)c12	.	.	.	.	.	.

Screening data from PubChem.
